{"source": "the OligoGym collection", "data": [{"target": "CPNE5", "experiment": "pooled miR-30 sensor sort-seq; sequence = guide strand", "settings": "shRNA", "values": [{"sequence": "TTCTTCATGACCTCGGTCTTGT", "sensor-assay potency score (higher = more potent)": 0.503}, {"sequence": "TTGCATCGTACTGAGTTCGAGA", "sensor-assay potency score (higher = more potent)": -0.62}, {"sequence": "TTCTTGTCCAGCTTGTTGGCAC", "sensor-assay potency score (higher = more potent)": -0.22}, {"sequence": "TTGGTCAGGGATCTCTGCCAGC", "sensor-assay potency score (higher = more potent)": -1.14}, {"sequence": "TAGTGCTGGATGATCTCTCCGA", "sensor-assay potency score (higher = more potent)": 0.148}, {"sequence": "TAATCCACAATGAACTTGCGCA", "sensor-assay potency score (higher = more potent)": -0.151}, {"sequence": "TTCTTCATTTTCTTTTTCGGGT", "sensor-assay potency score (higher = more potent)": -0.414}, {"sequence": "TTGTCGATGACTTCGGTGCGCC", "sensor-assay potency score (higher = more potent)": -0.869}]}, {"target": "CRB1", "experiment": "pooled miR-30 sensor sort-seq; sequence = guide strand", "settings": "shRNA", "values": [{"sequence": "TTGGCTTTCACACCAATCCTTT", "sensor-assay potency score (higher = more potent)": -1.07}, {"sequence": "TTATATTGTCAATAGCTCTGTC", "sensor-assay potency score (higher = more potent)": 0.532}, {"sequence": "TATTATTACATTTGCATCCCTT", "sensor-assay potency score (higher = more potent)": -0.226}, {"sequence": "TGTCTGAACAAGAACAATCATT", "sensor-assay potency score (higher = more potent)": -1.04}, {"sequence": "TTTATATTGTCAATAGCTCTGT", "sensor-assay potency score (higher = more potent)": 0.0403}, {"sequence": "TTCATTGACGTCTTCTTCGCAG", "sensor-assay potency score (higher = more potent)": 0.387}, {"sequence": "TTCAAATCCTTGAAGCACCGGC", "sensor-assay potency score (higher = more potent)": 0.589}, {"sequence": "TTGAAGAACATTCATTGACGTC", "sensor-assay potency score (higher = more potent)": -0.696}, {"sequence": "TTTGAGAAATTGCTCTTCCTGA", "sensor-assay potency score (higher = more potent)": -0.258}, {"sequence": "TTGAGGTCGATCTCACACTGGG", "sensor-assay potency score (higher = more potent)": -0.294}, {"sequence": "ATAAATATCTGTATTATCCTTC", "sensor-assay potency score (higher = more potent)": 0.756}, {"sequence": "TTACATCTTGGATACAGCCTTT", "sensor-assay potency score (higher = more potent)": -0.193}]}, {"target": "CRB3", "experiment": "pooled miR-30 sensor sort-seq; sequence = guide strand", "settings": "shRNA", "values": [{"sequence": "TGGACGCAGGTTGCCATCGGAG", "sensor-assay potency score (higher = more potent)": -1.88}, {"sequence": "TGGGAGAACTGCTCCTCGCTAC", "sensor-assay potency score (higher = more potent)": -1.03}, {"sequence": "AAGACCACGATGATAGCAGTGA", "sensor-assay potency score (higher = more potent)": -0.0143}, {"sequence": "ATGAAGGCAAAACAGTGCTATT", "sensor-assay potency score (higher = more potent)": -1.64}, {"sequence": "ATAGCAGTGATGGCTTCTGGAC", "sensor-assay potency score (higher = more potent)": -1.45}, {"sequence": "TCCGTCTGCCGCTTCTCCCGAA", "sensor-assay potency score (higher = more potent)": -1.23}, {"sequence": "TTCTCATTTGCAGAAGTGGTCT", "sensor-assay potency score (higher = more potent)": -0.965}, {"sequence": "TGCTCCTCGCTACTGGGCCGGT", "sensor-assay potency score (higher = more potent)": -1.75}, {"sequence": "TTGCAGAAGTGGTCTGTATTTG", "sensor-assay potency score (higher = more potent)": -1.49}, {"sequence": "TTTGAAGTACCTTCTTCCCTGC", "sensor-assay potency score (higher = more potent)": 0.11}, {"sequence": "TATTCTCATTTGCAGAAGTGGT", "sensor-assay potency score (higher = more potent)": -1.61}, {"sequence": "TTGCCATCGGAGCTGGAGCTGG", "sensor-assay potency score (higher = more potent)": -1.68}]}, {"target": "CREB5", "experiment": "pooled miR-30 sensor sort-seq; sequence = guide strand", "settings": "shRNA", "values": [{"sequence": "TTAACAGGCAACAACCACCAGA", "sensor-assay potency score (higher = more potent)": -0.508}, {"sequence": "TTGAACTGAGCTATTTTTCTGG", "sensor-assay potency score (higher = more potent)": 0.269}, {"sequence": "TATGTGTTAACAACAACTGTTT", "sensor-assay potency score (higher = more potent)": -0.672}, {"sequence": "TACACTTCTACAAGAAAGCTGT", "sensor-assay potency score (higher = more potent)": 0.523}, {"sequence": "TTACTTGTAAGTTTATTGCTGC", "sensor-assay potency score (higher = more potent)": 0.486}, {"sequence": "TTTAAAAACAAGTAGATCCTAC", "sensor-assay potency score (higher = more potent)": 0.376}, {"sequence": "TTTAATGACAAACTCAACTTAC", "sensor-assay potency score (higher = more potent)": -0.383}, {"sequence": "TAGAACATTGTATTTGAACTGA", "sensor-assay potency score (higher = more potent)": -0.137}]}]}
